Assay results: PubChem BioAssay AID1159580 (chemical genetic matrix, 2015)
About 2,000 (36%) of roughly 5,500 compounds were called active. Another 18% or so got no clear call; they are omitted. Rule as the data show it: active = normalized growth mostly below about 0.91 (no sharp cut-off); inconclusive = no clear call, values can overlap the other calls; inactive = mostly above about 0.92. This is one part of the list.

Test: chemical genetic growth profiling, strain panel (AID 1159580);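 also: tested at 20 µM; growth read once vehicle control cultures reached saturation at 30 °C; 1 = growth at the plate median or of vehicle wells; lower values mean less growth of the strain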
Conditions: growth OD

Measured: normalized growth

CC1(C)C[C@@H]2C(=O)CC[C@H]3O[C@]3(C)CC[C@H]21
inactive: S. cerevisiae deletion strains, locus YJR075W, strain HOC1, hits give low values 1.01 | S. cerevisiae deletion strains, locus YKL009W, strain mrt4, hits give low values 0.985 | S. cerevisiae deletion strains, locus YKL068W, hits give low values 0.997 | S. cerevisiae deletion strains, locus YKL085W, strain MDH1 (second series), hits give low values 0.996 | S. cerevisiae deletion strains, locus YKL085W, strain MDH1, hits give low values 0.996 | S. cerevisiae deletion strains, locus YKL160W, strain elf1, hits give low values 1.01 | S. cerevisiae deletion strains, locus YKL190W, strain CNB1, hits give low values 1.01 | S. cerevisiae deletion strains, locus YKR001C, strain vps1, hits give low values 0.994 | S. cerevisiae deletion strains, locus YKR026C, strain gcn3, hits give low values 1.02 | S. cerevisiae deletion strains, locus YKR091W, strain srl3, hits give low values 1.01 | S. cerevisiae deletion strains, locus YLL001W, strain dnm1, hits give low values 0.985 | S. cerevisiae deletion strains, locus YLL026W, hits give low values 1.01 | S. cerevisiae deletion strains, locus YLL041C, strain sdh2, hits give low values 1.01 | S. cerevisiae deletion strains, locus YLR027C, strain aat2, hits give low values 1.03 | S. cerevisiae deletion strains, locus YLR039C, strain RIC1, hits give low values 1.07 | S. cerevisiae deletion strains, locus YLR058C, strain SHM2, hits give low values 1.01 | S. cerevisiae deletion strains, locus YLR102C, strain apc9, hits give low values 0.991 | S. cerevisiae deletion strains, locus YLR113W, strain HOG1, hits give low values 0.951 | S. cerevisiae deletion strains, locus YLR221C, strain rsa3, hits give low values 1.04 | S. cerevisiae deletion strains, locus YLR258W, strain gsy2, hits give low values 0.995 | S. cerevisiae deletion strains, locus YLR262C, strain YPT6 (second series), hits give low values 1.05 | S. cerevisiae deletion strains, locus YLR262C, strain YPT6, hits give low values 1.06 | S. cerevisiae deletion strains, locus YLR268W, strain sec22, hits give low values 0.992 | S. cerevisiae deletion strains, locus YLR320W, strain mms22, hits give low values 1.04 | S. cerevisiae deletion strains, locus YLR330W, strain CHS5, hits give low values 1.01 | S. cerevisiae deletion strains, locus YLR342W, strain FKS1 (second series), hits give low values 0.987 | S. cerevisiae deletion strains, locus YLR342W, strain FKS1, hits give low values 1.01 | S. cerevisiae deletion strains, locus YLR357W, strain rsc2, hits give low values 1 | S. cerevisiae deletion strains, locus YLR370C, strain arc18, hits give low values 1.01 | S. cerevisiae deletion strains, locus YLR371W, strain rom2, hits give low values 0.998 | S. cerevisiae deletion strains, locus YLR384C, strain iki3, hits give low values 1.03 | S. cerevisiae deletion strains, locus YLR418C, strain cdc73, hits give low values 1.01 | S. cerevisiae deletion strains, locus YML016C, strain PPZ1, hits give low values 1 | S. cerevisiae deletion strains, locus YML032C, strain rad52, hits give low values 0.983 | S. cerevisiae deletion strains, locus YML120C, strain ndi1, hits give low values 0.999 | S. cerevisiae deletion strains, locus YML124C, strain tub3, hits give low values 0.995 | S. cerevisiae deletion strains, locus YMR058W, strain fet3, hits give low values 1.03 | S. cerevisiae deletion strains, locus YMR078C, strain ctf18, hits give low values 0.989 | S. cerevisiae deletion strains, locus YMR125W, strain sto1, hits give low values 1.01 | S. cerevisiae deletion strains, locus YMR129W, hits give low values 1.01 | S. cerevisiae deletion strains, locus YMR205C, strain PFK2, hits give low values 1 | S. cerevisiae deletion strains, locus YMR223W, strain ubp8, hits give low values 0.991 | S. cerevisiae deletion strains, locus YMR231W, strain pep5, hits give low values 1.02 | S. cerevisiae deletion strains, locus YMR263W, strain SAP30, hits give low values 1.02 | S. cerevisiae deletion strains, locus YMR307W, strain GAS1, hits give low values 1.01 | S. cerevisiae deletion strains, locus YNL067W, strain RPL9B, hits give low values 1.01 | S. cerevisiae deletion strains, locus YNL071W, strain lat1, hits give low values 1.01 | S. cerevisiae deletion strains, locus YNL128W, strain TEP1, hits give low values 1.02 | S. cerevisiae deletion strains, locus YNL153C, strain GIM3, hits give low values 1.02 | S. cerevisiae deletion strains, locus YNL183C, strain NPR1, hits give low values 0.905 | S. cerevisiae deletion strains, locus YNL209W, strain ssb2, hits give low values 1.01 | S. cerevisiae deletion strains, locus YNL233W, strain BNI4, hits give low values 1.02 | S. cerevisiae deletion strains, locus YNL248C, strain rpa49, hits give low values 1.04 | S. cerevisiae deletion strains, locus YNL250W, strain rad50, hits give low values 0.998 | S. cerevisiae deletion strains, locus YNL271C, strain bni1, hits give low values 0.997 | S. cerevisiae deletion strains, locus YNL298W, strain CLA4, hits give low values 0.996 | S. cerevisiae deletion strains, locus YNL307C, strain MCK1, hits give low values 0.99 | S. cerevisiae deletion strains, locus YNL322C, strain KRE1 (second series), hits give low values 1 | S. cerevisiae deletion strains, locus YNL322C, strain KRE1, hits give low values 1.01 | S. cerevisiae deletion strains, locus YNR049C, strain mso1, hits give low values 1.02 | S. cerevisiae deletion strains, locus YNR052C, strain pop2, hits give low values 0.999 | S. cerevisiae deletion strains, locus YOL006C, strain TOP1, hits give low values 1.07 | S. cerevisiae deletion strains, locus YOL012C, strain htz1 1.57 | S. cerevisiae deletion strains, locus YOL147C, strain pex11, hits give low values 0.997 | S. cerevisiae deletion strains, locus YOR001W, strain rrp6, hits give low values 1.02 | S. cerevisiae deletion strains, locus YOR061W, strain CKA2, hits give low values 1.01 | S. cerevisiae deletion strains, locus YOR069W, strain VPS5, hits give low values 1 | S. cerevisiae deletion strains, locus YOR070C, strain gyp1, hits give low values 1.02 | S. cerevisiae deletion strains, locus YOR080W, strain dia2, hits give low values 1.03 | S. cerevisiae deletion strains, locus YOR083W, strain WHI5, hits give low values 1.01 | S. cerevisiae deletion strains, locus YOR106W, strain vam3, hits give low values 0.995 | S. cerevisiae deletion strains, locus YOR136W, strain idh2, hits give low values 0.996 | S. cerevisiae deletion strains, locus YOR144C, strain elg1, hits give low values 0.995 | S. cerevisiae deletion strains, locus YOR184W, strain ser1, hits give low values 0.962 | S. cerevisiae deletion strains, locus YOR231W, strain MKK1, hits give low values 0.947 | S. cerevisiae deletion strains, locus YOR265W, strain rbl2, hits give low values 1.03 | S. cerevisiae deletion strains, locus YOR270C, strain vph1, hits give low values 1.07 | S. cerevisiae deletion strains, locus YOR290C, strain snf2, hits give low values 0.995 | S. cerevisiae deletion strains, locus YOR316C, strain cot1, hits give low values 0.992 | S. cerevisiae deletion strains, locus YPL051W, strain arl3, hits give low values 1 | S. cerevisiae deletion strains, locus YPL055C, strain LGE1, hits give low values 1.04 | S. cerevisiae deletion strains, locus YPL078C, strain atp4, hits give low values 0.992 | S. cerevisiae deletion strains, locus YPL106C, strain sse1, hits give low values 0.984 | S. cerevisiae deletion strains, locus YPL240C, strain hsp82, hits give low values 1.02 | S. cerevisiae deletion strains, locus YPL241C, strain CIN2, hits give low values 1.01 | S. cerevisiae deletion strains, locus YPL256C, strain CLN2, hits give low values 0.983 | S. cerevisiae deletion strains, locus YPR119W, strain clb2, hits give low values 0.992 | S. cerevisiae deletion strains, locus YPR141C, strain kar3, hits give low values 0.991 | S. cerevisiae deletion strains, locus YPR163C, strain tif3, hits give low values 0.998 | S. cerevisiae deletion strains, locus YPR167C, strain met16, hits give low values 0.995 | S. cerevisiae deletion strains, strain wtn01, hits give low values 0.989 | S. cerevisiae strains, strain wild type, hits give low values 1.01
